From PubChem BioAssay (Tox21)
“And” between values parts separate entries of the source, which are not always exact repeats. Equal values may be shown once. Inconclusive results are not listed. Where a call stands in place of a potency, no number is given. Some compounds were tested as several samples or in several runs, with calls that do not always agree. The source made the active and inactive calls. Unless noted, calls come from the whole dose curve; as a rule, active = well fitted curve in the direction sought with a large enough effect in the repeat runs; inconclusive = weak or mixed curves; inactive = no such curve, though single readings can be large; an effect the other way counts as inactive or inconclusive.

What was measured:
[1] = qHTS assay for small molecules that induce genotoxicity in human embryonic kidney cells expressing luciferase-tagged ATAD5 (AID 651632); note: nearly all actives have a fitted effect of over 15% in size
In short: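 Concentration-response screen for ATAD5 upregulation in HEK293T luciferase reporter cells; 16 hr treatment at 37C, then luminescence after 30 min with Amplite at room temperature.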

[2] = qHTS assay for small molecule agonists of the p53 signaling pathway - cell viability (AID 651633; calls by dose curve; note: nearly all actives have a fitted effect of over 30% in size; note: potency is the fitted concentration of half-maximal effect)
In short: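 Viability counter-read: CellTiter-Glo luminescence (30 min, room temperature) in the same p53RE-bla plates. These plates had been exposed to compounds for 16 h at 37 C.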

[3] = qHTS assay for small molecules that induce genotoxicity in human embryonic kidney cells expressing luciferase-tagged ATAD5 - cell viability (AID 651634; calls by dose curve; note: nearly all actives have a fitted effect of over 25% in size)
In short: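 15.5 hr compound or vehicle exposure of HEK293T cells expressing luciferase-tagged ATAD5 at 37C; live-cell protease activity is read by fluorescence after 30 min of CellTiter-Fluor.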

[4] = qHTS assay for small molecule disruptors of the mitochondrial membrane potential - cell viability (AID 720634; calls by dose curve;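 note: human HepG2 liver cancer cells; series mostly up to about 83 µM; nearly all actives have a fitted effect of over 20% in size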)
In short: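 In this qHTS format, HepG2 cells plated overnight were pinned with compound, incubated 1 hr, and assayed for ATP luminescence with CellTiter-Glo after m-MPI dye addition.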

[5] = qHTS assay for small molecule disruptors of the mitochondrial membrane potential (AID 720635); note: potency is the fitted concentration of half-maximal effect
In short: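 Mitochondrial membrane potential tracked with Mito-MPS dye, red aggregates (ex 540/em 590 nm) against green monomers (ex 490/em 535 nm). Compound treatment 1 hr at 37C, dye 30 min in HepG2.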

[6] = qHTS assay to test for compound auto fluorescence at 590 nm (red) in HepG2 cells (AID 720674)
In short: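 1 hr compound incubation on HepG2 cells, 37 C, 5% CO2; plate read ex 540 nm / em 590 nm; intensities reported as Rose Bengal sodium equivalents.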

[7] = qHTS assay to test for compound auto fluorescence at 535 nm (green) in HepG2 cells (AID 720675)
[8] = qHTS assay to test for compound auto fluorescence at 590 nm (red) in HEK293 cells (AID 720679)
In short: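 Red-channel autofluorescence (Ex/Em 540/590 nm; Rose Bengal sodium reference) was measured after overnight 37C, 5% CO2 exposure of attached HEK293 cells, 2,000 per well in medium with 10% dialyzed FBS.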

[9] = qHTS assay to test for compound auto fluorescence at 535 nm (green) in HEK293 cells (AID 720680)
[10] = qHTS assay to test for compound auto fluorescence at 460 nm (blue) in HEK293 cell free culture (AID 720681); note: potency is the fitted concentration of half-maximal effect
In short: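 Blue fluorescence (Ex 405/Em 460 nm, triamterene-equivalent) was read immediately after pin transfer of compound or DMSO into medium (DMEM, 10% FBS) without cells.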

[11] = qHTS assay to test for compound auto fluorescence at 535 nm (green) in HEK293 cell free culture (AID 720682)
In short: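 Measurement is a direct plate read of green fluorescence (485 nm in, 535 nm out) after compound addition to serum-supplemented DMEM lacking cells, with fluorescein used to express intensities.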

[12] = qHTS assay to test for compound auto fluorescence at 590 nm (red) in HEK293 cell free culture (AID 720683)
In short: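 Red-channel autofluorescence of compounds in culture medium (DMEM, 10% FBS), no cells, measured at 540/590 nm. Rose Bengal sodium is the reference fluorophore for equivalence.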

[13] = qHTS assay to test for compound auto fluorescence at 590 nm (red) in HepG2 cell free culture (AID 720684)
In short: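 No cells present: MEM + 10% FBS only. Compound pinned in, red label read (540/590 nm). Activity = fluorescence equivalent to Rose Bengal sodium.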

[14] = qHTS assay to test for compound auto fluorescence at 535 nm (green) in HepG2 cell free culture (AID 720686)
[15] = qHTS assay to test for compound auto fluorescence at 460 nm (blue) in HepG2 cells (AID 720687); note: potency is the fitted concentration of half-maximal effect
In short: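 Blue-channel autofluorescence (Ex/Em 405/460 nm, triamterene-equivalent) was measured after 1 hr compound exposure at 37 C, 5% CO2. Cells were HepG2, plated overnight at 37 C in MEM plus 10% FBS.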

[16] = molecular target: Glucocorticoid receptor (Homo sapiens) (UniProt P04150); experiment: qHTS assay to identify small molecule agonists of the glucocorticoid receptor (GR) signaling pathway (AID 720691; active = well fitted activation curve with a large enough effect in the signal ratio in the repeat runs, not every such curve was filed as active; the % refers to the signal ratio)
Sequence of Glucocorticoid receptor (Homo sapiens) (P04150 whole entry, looked up): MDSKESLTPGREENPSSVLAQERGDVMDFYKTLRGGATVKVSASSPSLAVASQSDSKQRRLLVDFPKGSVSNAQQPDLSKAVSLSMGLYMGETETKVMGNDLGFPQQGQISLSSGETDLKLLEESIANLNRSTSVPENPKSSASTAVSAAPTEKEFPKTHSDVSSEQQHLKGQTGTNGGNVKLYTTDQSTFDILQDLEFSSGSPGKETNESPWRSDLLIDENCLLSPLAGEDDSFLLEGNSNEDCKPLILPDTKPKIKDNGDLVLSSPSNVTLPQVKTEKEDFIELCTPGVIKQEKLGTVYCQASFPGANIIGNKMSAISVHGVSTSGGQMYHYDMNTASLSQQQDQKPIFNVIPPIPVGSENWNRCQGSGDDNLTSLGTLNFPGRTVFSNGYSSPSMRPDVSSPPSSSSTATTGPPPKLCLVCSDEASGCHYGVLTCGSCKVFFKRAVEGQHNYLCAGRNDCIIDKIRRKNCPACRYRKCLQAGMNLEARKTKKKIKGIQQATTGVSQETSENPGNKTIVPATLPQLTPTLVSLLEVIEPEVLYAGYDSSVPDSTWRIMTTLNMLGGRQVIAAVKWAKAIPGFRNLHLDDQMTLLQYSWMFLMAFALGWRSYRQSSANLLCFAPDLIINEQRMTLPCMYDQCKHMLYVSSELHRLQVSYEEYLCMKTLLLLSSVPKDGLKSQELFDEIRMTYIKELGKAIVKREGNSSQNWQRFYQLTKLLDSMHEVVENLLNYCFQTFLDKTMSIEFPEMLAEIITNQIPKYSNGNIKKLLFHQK
In short: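 Measures GR pathway activation through a GRE-beta-lactamase reporter stably integrated in HeLa cells, with 18 h compound treatment at 37 C and fluorescence detection using a FRET substrate.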

[17] = molecular target: Glucocorticoid receptor (Homo sapiens) (UniProt P04150); experiment: qHTS assay to identify small molecule antagonists of the glucocorticoid receptor (GR) signaling pathway (AID 720692; active = well fitted inhibition curve with a large enough effect in the signal ratio in the repeat runs, not every such curve was filed as active; the % refers to the signal ratio; note: potency is the fitted concentration of half-maximal effect)
In short: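 Tox21 10K library screened in concentration-response for blockade of dexamethasone (5 nM final)-induced GRE-bla reporter activity in HeLa cells; 18 h treatment, fluorescence read.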

[18] = qHTS assay for small molecule agonists of the p53 signaling pathway (AID 651631; calls by dose curve; note: nearly all actives have a fitted effect of over 15% in size; note: potency is the fitted concentration of half-maximal effect)
In short: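 Quantitative high-throughput format: 4,000 p53RE-bla HCT-116 cells/well, 5 h pre-incubation, 16 h compound exposure at 37 °C, 2 h room-temperature substrate step, fluorescence intensity measured.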

[19] = qHTS assay to test for compound auto fluorescence at 460 nm (blue) in HEK293 cells (AID 720678); note: potency is the fitted concentration of half-maximal effect
In short: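 Blue-channel (Ex/Em 405/460 nm) intensity measured in HEK293 cultures after overnight compound exposure at 37C; signal expressed relative to triamterene. Cells plated 2,000 per well in 10% dialyzed FBS medium and allowed 4-5 hr to attach.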

[20] = qHTS assay to test for compound auto fluorescence at 460 nm (blue) in HepG2 cell free culture (AID 720685)
In short: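 Cell-free plates of MEM plus 10% FBS received 23 nL compound or DMSO vehicle; blue-channel (405/460 nm) intensity scored against triamterene as reference fluorophore.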
Tags give direction and shape of the fitted curve or compound fluorescence and quenching.

SMILES | Potency [1] | Potency [2] | Potency [3] | Potency [4] | Potency [5] | Potency [6] | Potency [7] | Potency [8] | Potency [9] | Potency [10] | Potency [11] | Potency [12] | Potency [13] | Potency [14] | Potency [15] | Potency [16] | Potency [17] | Potency [18] | Potency [19] | Potency [20]
COC(C)=O | inactive | inactive | inactive | inactive | inactive | inactive | inactive | inactive | inactive | inactive | inactive | inactive | inactive | inactive | inactive | inactive | inactive | – | – | –
O=C(/C=C/c1ccc(O)c(O)c1)O[C@@H](C(=O)O)[C@@H](OC(=O)/C=C/c1ccc(O)c(O)c1)C(=O)O | – | inactive | inactive | inactive | inactive | inactive | inactive | – | inactive | – | inactive | inactive | inactive | inactive | inactive | inactive | inactive | inactive | inactive | inactive
Cc1cc(C(C)(C)C)c(O)c(C)c1Cn1c(=O)n(Cc2c(C)cc(C(C)(C)C)c(O)c2C)c(=O)n(Cc2c(C)cc(C(C)(C)C)c(O)c2C)c1=O | inactive | inactive | inactive | inactive | 9.69 µM (active) | inactive | inactive | inactive | inactive | inactive | inactive | inactive | inactive | inactive | inactive | inactive | – | – | inactive | inactive
COc1cc2nc(N3CCN(C(=O)c4ccco4)CC3)nc(N)c2cc1OC | – | inactive | – | inactive | inactive | inactive | inactive | – | inactive | inactive | inactive | inactive | inactive | inactive | inactive | inactive | – | 13.3 µM (active) | inactive | inactive
CC1(C)CC(O)CC(C)(C)N1 | – | inactive | – | – | – | inactive | inactive | – | – | inactive | inactive | inactive | inactive | inactive | – | inactive | inactive | inactive | – | inactive
CCCCCCC1CCCC(=O)O1 (stereo not drawn) | – | inactive | inactive | inactive | – | inactive | inactive | inactive | inactive | inactive | inactive | inactive | inactive | inactive | inactive | inactive | inactive | inactive | inactive | inactive
C=CCCC(=O)/C=C/C1C(C)=CCCC1(C)C (stereo not drawn) | inactive | inactive | inactive | inactive | 61.1 µM (active) | inactive | – | inactive | inactive | inactive | inactive | inactive | inactive | inactive | inactive | inactive | inactive | – | – | inactive
CCCCCCCCCCCC(=O)OCC(C)OC(=O)CCCCC(=O)O (stereo not drawn) | inactive | inactive | inactive | inactive | inactive | inactive | inactive | inactive | inactive | inactive | inactive | inactive | inactive | inactive | inactive | inactive | – | – | inactive | inactive
O=C(O)Cc1ccccc1Nc1c(Cl)cccc1Cl | – | inactive | inactive | – | – | – | inactive | inactive | inactive | inactive | inactive | inactive | inactive | inactive | inactive | – | – | inactive | inactive | inactive
C=C(C)c1cccc(C(=C)C)c1 | inactive | inactive | inactive | inactive | inactive | inactive | inactive | inactive | inactive | inactive | inactive | inactive | inactive | inactive | – | inactive | inactive | – | inactive | inactive
CC1(C)[C@@H](O)CC[C@]2(C)[C@H]3C(=O)C=C4[C@@H]5C[C@@](C)(C(=O)O)CC[C@]5(C)CC[C@@]4(C)[C@]3(C)CC[C@@H]12 | inactive | 23.7 µM (active) and inactive | inactive | inactive | 23.7 µM (active) and 67.8 µM (active) | inactive | inactive | inactive | inactive | inactive | inactive | inactive | inactive | inactive | inactive | – | 23.9 µM (active) and 21.3 µM (active) and 43.2 µM (active) | – | inactive | inactive
O=S(=O)(O)c1ccc(Nc2nc(Nc3ccc(/C=C/c4ccc(Nc5nc(Nc6ccc(S(=O)(=O)O)cc6)nc(N(CCO)CCO)n5)cc4S(=O)(=O)O)c(S(=O)(=O)O)c3)nc(N(CCO)CCO)n2)cc1 | – | inactive | – | inactive | – | – | inactive | inactive | inactive | 25.1 µM (active) | inactive | inactive | inactive | inactive | 35.5 µM [fluorescent] (active) | – | – | 41.3 µM (active) | 31.6 µM [fluorescent] (active) | –
COc1cc(/C=C/c2ccccc2)oc(=O)c1 | – | inactive | inactive | inactive | 71 µM (active) | – | inactive | inactive | inactive | inactive | inactive | inactive | inactive | inactive | inactive | inactive | inactive | inactive | inactive | inactive
CC(N=C(NC#N)Nc1ccncc1)C(C)(C)C (stereo not drawn) | inactive | inactive | inactive | inactive | inactive | inactive | inactive | inactive | inactive | inactive | inactive | inactive | inactive | inactive | inactive | inactive | inactive | – | inactive | inactive
